PubChem BioAssay (EPA / NIEHS)
Records with an inconclusive call do not appear. A structure can be active in one record and inactive in another. The source made the active and inactive calls. How the source made its calls, unless noted: active means hit-call score of the fitted dose curve at least 0.9, where 1 is the maximum; inconclusive means response in the unintended direction; inactive means score below 0.9.

Legend:
[1] = biological target: human Thyroid Receptor Alpha (TRa), THRA (gene 7067) (UniProt P10827); assay: NVS_NR_hTRa_Antagonist: NovaScreen (NVS) Nuclear Receptor Binding Assay for human Thyroid Receptor Alpha Antagonism (TRa) (AID 2283362);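 further: activity is loss of signal relative to DMSO baseline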
How it was run: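 In this biochemical format, receptor protein is dosed with chemical and read after 1 hour via AlphaLISA. Decreases from the DMSO baseline indicate antagonist activity; screening used 25 uM in duplicate before concentration-response confirmation.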

[2] = biological target: Nuclear receptor subfamily 1 group I member 2 (Homo sapiens) (UniProt O75469); assay: NVS_NR_hPXR: NovaScreen (NVS) Nuclear Receptor Binding Assay for human Pregnane X Receptor (PXR) (AID 2283365);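 further: a drop in FRET signal versus DMSO baseline means the compound binds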
How it was run: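 Read-out: TR-FRET, human PXR, 2 h post-dosing, cell-free. Loss of signal vs DMSO taken as binding activity; 25 uM primary, concentration series secondary.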

[3] = biological target: Peroxisome proliferator-activated receptor gamma (Homo sapiens) (UniProt P37231); assay: NVS_NR_hPPARg: NovaScreen (NVS) Nuclear Receptor Binding Assay for human Peroxisome Proliferator-activated Receptor gamma (PPARg) (AID 2283370)
How it was run: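 Extracted receptor protein, cell-free; compound incubated 2 h then fluorescence polarization read. Baseline: DMSO. Actives from 25 uM duplicate screen re-run across concentrations.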

[4] = biological target: mouse Estrogen Receptor alpha (Era), Esr1 (gene 13982) (UniProt P19785); assay: NVS_NR_mERa: NovaScreen (NVS) Nuclear Receptor Binding Assay for mouse Estrogen Receptor alpha (Era) (AID 2283378);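 further: hit means loss of bound radioligand signal relative to DMSO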
How it was run: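 Measurements come from scintillation counting after filtration, taken 18 hours after chemicals were added to a cell-free mouse Era preparation with radioligand. Screening was duplicate at 25 uM, with concurrent positive and negative controls and confirmatory concentration series for actives.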

[5] = biological target: Estrogen receptor (Homo sapiens) (UniProt P03372); assay: OT_ERa_GFPERaERE_0480: Odyssey Thera (OT) 8-hour HeLa Transcription Induction Assay for Estrogen Receptor (AID 2283381; active means hit-call score of the fitted dose curve at least 0.9, where 1 is the maximum; inactive means score below 0.9)
How it was run: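 Human cervical HeLa cells were treated for 8 hours, after which ERE-driven GFP induction was measured by fluorescence microscopy; increases over DMSO baseline defined activity.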

[6] = biological target: Estrogen receptor (Homo sapiens) (UniProt P03372); assay: OT_ERa_GFPERaERE_0120: Odyssey Thera (OT) 2-hour HeLa Transcription Induction Assay for Estrogen Receptor (AID 2283382)
How it was run: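 Cells (human cervical HeLa) receive compound, incubate 2 hours, then are imaged for fluorescent reporter induction. Images are quantified by high content analysis, and activity is fitted as gain of signal against DMSO.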

[7] = biological target: Bile acid receptor (Homo sapiens) (UniProt Q96RI1); assay: OT_FXR_FXRSRC1_1440: Odyssey Thera (OT) 24-hour HEK293T Protein-Complementation Assay for Farnesoid X receptor/SRC-1 Co-activator (AID 2283384)
How it was run: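 Measures ligand-driven FXR–SRC-1 co-activator recruitment in HEK293T via fragment complementation, fluorescence intensity at 24 h. DMSO served as negative control and baseline for gain-of-signal fitting.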

[8] = biological target: Retinoic acid receptor RXR-alpha (Homo sapiens) (UniProt P19793); assay: OT_NURR1_NURR1RXRa_0480: Odyssey Thera (OT) 8-hour HEK293T Protein Complementation Assay for Nurr1/retinoid X receptor (RXR) (AID 2283385)
How it was run: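 Interaction of bait and prey reconstitutes a functional reporter, whose fluorescence was measured in HEK293T cells dosed with compound for 8 hours. Signal gain relative to DMSO defined the single endpoint.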

PGR (gene 5241) = PGR (gene 5241) (UniProt P06401); assay: NVS_NR_hPR: NovaScreen (NVS) Nuclear Receptor Binding Assay for human Progestron Receptor (PR) (AID 2283360);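 further: active means loss of bound radioligand signal versus DMSO baseline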
How it was run: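 Competitive displacement of a labelled radioligand from T47D-derived receptor protein is measured in a cell-free format. Initial testing uses 25 uM in duplicate, with positive and negative controls on every plate.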

[9] = biological target: Retinoic acid receptor alpha (Homo sapiens) (UniProt P10276); assay: NVS_NR_hRARa_Agonist: NovaScreen (NVS) Nuclear Receptor Binding Assay for human Retinoic Acid Alpha Receptor Agonism (RAR) (AID 2283361)
How it was run: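 TR-FRET signal, 2 h post-dosing; cell-free extracted protein; DMSO = baseline, positive fitting direction; 25 uM single-point duplicate, then concentration series for actives.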

[10] = biological target: Glucocorticoid receptor (Homo sapiens) (UniProt P04150); assay: NVS_NR_hGR: NovaScreen (NVS) Nuclear Receptor Binding Assay for human Glucocorticoid Receptor (GR) (AID 2283363);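 on AC50: activity is loss of specific radioligand binding signal relative to DMSO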
How it was run: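 Filter scintillation readout of tritiated/iodinated radioligand displaced by test chemical; cell-free extracted protein; 16 h. DMSO = negative control/baseline. Duplicate single-point 25 uM screen, then concentration-response on actives.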

[11] = biological target: Retinoic acid receptor RXR-alpha (Homo sapiens) (UniProt P19793); assay: OT_NURR1_NURR1RXRa_1440: Odyssey Thera (OT) 24-hour HEK293T Protein Complementation Assay for Nurr1/retinoid X receptor (RXR) (AID 2283386)
How it was run: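 Steps: fragment-tagged Nurr1 and RXRα expressed in HEK293T; compounds added; after 24 h, complemented reporter quantified by fluorescence intensity; signal increase over DMSO fitted as the single endpoint.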

[12] = biological target: Estrogen receptor beta (Homo sapiens) (UniProt Q92731); assay: OT_ER_ERbERb_1440: Odyssey Thera (OT) 24-hour HEK293T Protein-Complementation Assay for Estrogen Receptor-beta/-beta Homodimer (AID 2283380);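 further: scored as signal increase over DMSO baseline for both agonists and antagonists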
How it was run: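 HEK293T cells stably expressing ER beta LBD (aa 310-547) homodimer fragment-complementation reporter, dosed 24 h. Cells formaldehyde-fixed, Draq5-stained; gain in nuclear (agonist) or nuclear plus cytoplasmic (antagonist) fluorescence versus DMSO read by laser scanning cytometry.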

[13] = biological target: rat Androgen Receptor (AR), Ar (gene 24208) (UniProt P15207); assay: NVS_NR_rAR: NovaScreen (NVS) Nuclear Receptor Binding Assay for rat Androgen Receptor (AR) (AID 2283366)
How it was run: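 Actives from a duplicate single-concentration (25 uM) primary run went on to concentration series. Displacement of radioligand was counted by filtration and scintillation, 18 h post-dose, using prostate extracts from testosterone-pretreated rats, with DMSO as baseline.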

[14] = biological target: Agonist Androgen Response Element (ARE), AR (gene 367) (UniProt P10275); assay: OT_AR_ARELUC_AG_1440: Odyssey Thera (OT) 24-hour CHO-K1 Luciferase Assay for Agonist Androgen Response Element (ARE) (AID 2283379)
How it was run: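 Gain-of-signal reporter endpoint: cells (CHO-K1, hamster) are treated 24 h, luciferin/ATP reagent added, and luminescence compared with DMSO baseline.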

[15] = biological target: guinea pig Sigma Receptor, Non-selective Binding, SIGMAR1 (gene 100135589) (UniProt Q60492); assay: NVS_OR_gSIGMA_NonSelective: NovaScreen (NVS) Nuclear Receptor Binding Assay for guinea pig Sigma Receptor, Non-selective Binding (AID 2283367)
How it was run: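 Membranes from guinea pig brain incubated with radioligand and test chemical for 1 h, then filtered and scintillation-counted. Duplicate primary testing at 25 uM, with concentration-series follow-up for actives.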

Sequence of Nuclear receptor subfamily 1 group I member 2 (Homo sapiens) (O75469 whole entry, looked up): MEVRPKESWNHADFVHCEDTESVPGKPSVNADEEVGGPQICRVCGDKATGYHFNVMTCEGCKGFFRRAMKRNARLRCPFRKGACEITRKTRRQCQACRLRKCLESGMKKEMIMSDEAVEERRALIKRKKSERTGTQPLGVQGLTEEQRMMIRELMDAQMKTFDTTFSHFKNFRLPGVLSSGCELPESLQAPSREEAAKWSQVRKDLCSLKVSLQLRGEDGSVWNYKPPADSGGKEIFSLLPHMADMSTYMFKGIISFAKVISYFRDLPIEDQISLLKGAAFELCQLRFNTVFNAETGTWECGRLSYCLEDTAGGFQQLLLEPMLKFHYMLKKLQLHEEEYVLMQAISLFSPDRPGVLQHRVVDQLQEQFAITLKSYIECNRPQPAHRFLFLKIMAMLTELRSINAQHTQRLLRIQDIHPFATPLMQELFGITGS
Sequence of Retinoic acid receptor alpha (Homo sapiens) (P10276 whole entry, looked up): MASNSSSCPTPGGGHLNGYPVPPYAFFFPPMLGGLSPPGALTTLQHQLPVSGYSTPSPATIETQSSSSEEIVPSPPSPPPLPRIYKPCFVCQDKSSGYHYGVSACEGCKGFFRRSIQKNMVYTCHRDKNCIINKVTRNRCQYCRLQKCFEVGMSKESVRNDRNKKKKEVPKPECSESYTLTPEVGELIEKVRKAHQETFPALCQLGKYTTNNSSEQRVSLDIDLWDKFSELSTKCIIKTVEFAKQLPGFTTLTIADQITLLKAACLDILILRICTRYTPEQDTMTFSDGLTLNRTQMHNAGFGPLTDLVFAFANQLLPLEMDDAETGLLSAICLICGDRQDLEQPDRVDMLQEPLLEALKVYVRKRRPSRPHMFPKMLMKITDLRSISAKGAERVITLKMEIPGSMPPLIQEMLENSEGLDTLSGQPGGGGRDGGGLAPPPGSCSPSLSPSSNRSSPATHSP
Sequence of Peroxisome proliferator-activated receptor gamma (Homo sapiens) (P37231 whole entry, looked up): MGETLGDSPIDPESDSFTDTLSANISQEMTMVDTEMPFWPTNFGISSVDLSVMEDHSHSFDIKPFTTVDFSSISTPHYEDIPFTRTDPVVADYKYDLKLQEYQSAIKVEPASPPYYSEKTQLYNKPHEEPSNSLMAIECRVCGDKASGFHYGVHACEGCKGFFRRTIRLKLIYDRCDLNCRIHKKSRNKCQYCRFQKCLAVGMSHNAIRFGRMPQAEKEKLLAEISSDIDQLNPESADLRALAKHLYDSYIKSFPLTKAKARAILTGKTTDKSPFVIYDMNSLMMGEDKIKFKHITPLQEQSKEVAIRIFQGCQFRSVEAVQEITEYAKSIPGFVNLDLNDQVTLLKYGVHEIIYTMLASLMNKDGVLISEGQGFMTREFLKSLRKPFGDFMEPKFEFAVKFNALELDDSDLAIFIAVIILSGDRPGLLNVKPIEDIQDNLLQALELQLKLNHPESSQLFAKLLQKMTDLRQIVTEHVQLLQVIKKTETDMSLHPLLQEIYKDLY
Sequence of Estrogen receptor beta (Homo sapiens) (Q92731 whole entry, looked up, the tested form may be a part): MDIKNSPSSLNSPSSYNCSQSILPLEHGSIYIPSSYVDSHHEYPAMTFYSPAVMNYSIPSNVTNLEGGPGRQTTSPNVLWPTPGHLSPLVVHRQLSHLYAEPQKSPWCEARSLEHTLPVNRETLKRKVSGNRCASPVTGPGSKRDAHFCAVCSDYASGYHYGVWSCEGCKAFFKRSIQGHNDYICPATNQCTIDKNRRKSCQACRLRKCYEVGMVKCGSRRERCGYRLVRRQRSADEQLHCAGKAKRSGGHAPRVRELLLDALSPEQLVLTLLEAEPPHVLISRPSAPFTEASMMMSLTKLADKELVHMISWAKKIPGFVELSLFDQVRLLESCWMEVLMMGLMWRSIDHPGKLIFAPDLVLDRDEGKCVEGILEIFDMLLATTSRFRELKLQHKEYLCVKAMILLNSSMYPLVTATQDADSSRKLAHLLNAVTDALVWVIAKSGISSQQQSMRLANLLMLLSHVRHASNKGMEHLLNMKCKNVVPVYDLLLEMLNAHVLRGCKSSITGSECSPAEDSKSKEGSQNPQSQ
Sequence of Estrogen receptor (Homo sapiens) (P03372 whole entry, looked up): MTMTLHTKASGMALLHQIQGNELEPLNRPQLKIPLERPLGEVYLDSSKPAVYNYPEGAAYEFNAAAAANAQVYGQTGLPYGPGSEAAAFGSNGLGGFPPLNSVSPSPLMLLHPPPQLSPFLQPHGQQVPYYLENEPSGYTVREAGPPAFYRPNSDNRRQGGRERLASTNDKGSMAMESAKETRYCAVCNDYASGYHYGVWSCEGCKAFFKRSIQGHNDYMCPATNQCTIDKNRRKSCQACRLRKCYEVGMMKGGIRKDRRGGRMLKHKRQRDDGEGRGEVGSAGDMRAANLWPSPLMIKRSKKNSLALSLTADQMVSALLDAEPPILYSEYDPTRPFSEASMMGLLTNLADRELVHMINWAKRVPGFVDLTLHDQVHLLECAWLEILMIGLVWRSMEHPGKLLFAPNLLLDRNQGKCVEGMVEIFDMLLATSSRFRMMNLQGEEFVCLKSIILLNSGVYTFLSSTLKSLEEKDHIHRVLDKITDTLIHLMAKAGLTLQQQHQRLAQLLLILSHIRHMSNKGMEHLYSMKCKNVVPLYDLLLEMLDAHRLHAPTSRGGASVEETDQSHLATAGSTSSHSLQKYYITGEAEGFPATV
Sequence of Glucocorticoid receptor (Homo sapiens) (P04150 whole entry, looked up): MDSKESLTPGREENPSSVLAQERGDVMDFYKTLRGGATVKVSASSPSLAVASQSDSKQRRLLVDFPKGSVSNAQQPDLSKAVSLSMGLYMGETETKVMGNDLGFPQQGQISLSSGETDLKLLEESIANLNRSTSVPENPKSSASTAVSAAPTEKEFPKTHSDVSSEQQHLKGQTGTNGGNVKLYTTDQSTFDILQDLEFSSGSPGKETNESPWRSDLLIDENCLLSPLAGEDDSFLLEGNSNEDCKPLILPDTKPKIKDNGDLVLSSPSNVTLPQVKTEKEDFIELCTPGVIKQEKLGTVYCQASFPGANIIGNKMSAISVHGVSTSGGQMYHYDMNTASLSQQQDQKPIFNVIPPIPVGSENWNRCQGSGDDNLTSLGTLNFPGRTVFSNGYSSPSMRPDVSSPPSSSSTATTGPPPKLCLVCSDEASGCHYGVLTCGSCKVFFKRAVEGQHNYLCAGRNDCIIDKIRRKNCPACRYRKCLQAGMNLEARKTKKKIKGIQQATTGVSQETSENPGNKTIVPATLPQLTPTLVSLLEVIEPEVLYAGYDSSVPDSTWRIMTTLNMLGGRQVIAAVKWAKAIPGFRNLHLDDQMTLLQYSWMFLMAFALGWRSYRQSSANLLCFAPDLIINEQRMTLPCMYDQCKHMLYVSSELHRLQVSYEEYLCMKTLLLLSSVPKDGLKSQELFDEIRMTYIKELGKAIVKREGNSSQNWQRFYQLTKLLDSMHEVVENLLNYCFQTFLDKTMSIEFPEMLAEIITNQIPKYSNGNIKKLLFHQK
Sequence of Retinoic acid receptor RXR-alpha (Homo sapiens) (P19793 whole entry, looked up, the tested form may be a part): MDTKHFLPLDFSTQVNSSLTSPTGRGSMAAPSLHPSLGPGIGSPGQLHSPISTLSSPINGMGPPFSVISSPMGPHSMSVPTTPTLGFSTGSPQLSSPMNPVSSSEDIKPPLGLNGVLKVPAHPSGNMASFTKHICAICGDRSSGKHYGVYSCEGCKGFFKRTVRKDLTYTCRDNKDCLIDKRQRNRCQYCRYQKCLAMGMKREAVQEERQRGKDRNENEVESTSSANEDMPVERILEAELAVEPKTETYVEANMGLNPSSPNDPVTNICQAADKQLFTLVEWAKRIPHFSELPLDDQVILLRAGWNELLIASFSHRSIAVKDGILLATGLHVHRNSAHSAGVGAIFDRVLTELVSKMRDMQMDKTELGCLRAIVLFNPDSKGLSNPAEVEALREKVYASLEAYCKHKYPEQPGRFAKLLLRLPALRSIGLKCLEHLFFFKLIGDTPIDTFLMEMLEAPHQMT
Sequence of human Thyroid Receptor Alpha (TRa), THRA (gene 7067) (P10827 whole entry, looked up): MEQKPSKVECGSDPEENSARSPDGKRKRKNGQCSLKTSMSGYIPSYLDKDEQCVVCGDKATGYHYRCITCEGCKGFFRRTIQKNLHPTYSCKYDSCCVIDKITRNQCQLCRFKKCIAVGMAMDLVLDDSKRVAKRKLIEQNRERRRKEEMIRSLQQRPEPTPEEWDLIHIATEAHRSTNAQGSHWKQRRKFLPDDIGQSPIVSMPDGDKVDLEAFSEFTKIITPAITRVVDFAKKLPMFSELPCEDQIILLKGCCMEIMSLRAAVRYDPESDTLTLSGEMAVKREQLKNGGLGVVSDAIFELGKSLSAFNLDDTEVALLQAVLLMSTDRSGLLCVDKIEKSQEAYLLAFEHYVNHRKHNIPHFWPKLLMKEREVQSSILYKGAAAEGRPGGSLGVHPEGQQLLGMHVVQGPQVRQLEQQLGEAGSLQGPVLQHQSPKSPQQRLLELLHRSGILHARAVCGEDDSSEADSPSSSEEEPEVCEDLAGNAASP
Sequence of mouse Estrogen Receptor alpha (Era), Esr1 (gene 13982) (P19785 whole entry, looked up): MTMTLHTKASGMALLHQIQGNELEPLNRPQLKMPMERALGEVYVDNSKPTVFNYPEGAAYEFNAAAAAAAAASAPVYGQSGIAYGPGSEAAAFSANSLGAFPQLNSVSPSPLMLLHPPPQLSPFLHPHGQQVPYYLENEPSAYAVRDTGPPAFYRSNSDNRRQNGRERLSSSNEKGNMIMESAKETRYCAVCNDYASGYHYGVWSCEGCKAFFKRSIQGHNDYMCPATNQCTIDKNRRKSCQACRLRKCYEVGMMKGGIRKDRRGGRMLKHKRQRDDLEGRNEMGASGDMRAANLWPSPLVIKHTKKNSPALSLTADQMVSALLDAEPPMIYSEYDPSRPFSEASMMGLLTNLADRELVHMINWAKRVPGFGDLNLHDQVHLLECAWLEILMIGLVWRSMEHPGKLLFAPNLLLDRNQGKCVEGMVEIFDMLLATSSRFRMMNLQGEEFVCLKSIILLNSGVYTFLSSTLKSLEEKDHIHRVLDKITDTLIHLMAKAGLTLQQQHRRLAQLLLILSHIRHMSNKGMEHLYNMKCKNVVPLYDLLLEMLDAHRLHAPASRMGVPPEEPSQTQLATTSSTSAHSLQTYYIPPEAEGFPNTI

With CCCCC/C=C\C/C=C\CCCCCCCC(=O)O the outcome [1] was “inactive”, the AC50 [2] was 4.88 µM (active) and the AC50 [3] was 6.85 µM (active). For the same compound, the AC50 [4] was 35.8 µM (active), the outcome [5] was “inactive” and the outcome [6] was “inactive”. The outcome [7] was “inactive” and the outcome [8] was “inactive”.

In the case of Cc1cc(=O)[nH]c(=O)[nH]1, the outcome (PGR (gene 5241)) is reported as “inactive”.

O=c1c(O)c(-c2ccc(O)cc2O)oc2cc(O)cc(O)c12 was tested, and the AC50 [9] was 25 µM (active), the AC50 [10] was 25 µM (active) and the AC50 [2] was 6.31 µM (active). The outcome [3] was “inactive”, the outcome [4] was “inactive” and the outcome [5] was “inactive”. For the same compound, the outcome [6] was “inactive”, the outcome [8] was “inactive” and the outcome [11] was “inactive”.

O=C(O)c1cc(O)c2ccccc2c1O was tested, and the outcome [9] was “inactive”, the AC50 [1] was 18.4 µM (active) and the AC50 [10] was 9.52 µM (active). The AC50 [2] was 5.21 µM (active), the outcome [12] was “inactive” and the AC50 [6] was 25.4 µM (active). For the same compound, the outcome [8] was “inactive” and the outcome [11] was “inactive”.

In the case of CCCC(CC)c1ccccc1 (stereo not given), the outcome [10] is reported as “inactive”, the outcome [12] is reported as “inactive” and the outcome [5] is reported as “inactive”. For the same compound, the outcome [6] was “inactive”, the outcome [8] was “inactive” and the outcome [11] was “inactive”.

CCCCC(=O)O was tested, and the AC50 [10] was 8.11 µM (active), the outcome [10] was “inactive” and the outcome [12] was “inactive”. The outcome [5] was “inactive”, the outcome [6] was “inactive” and the outcome [11] was “inactive”.

Oc1ccc(-c2ccccc2)c(Cl)c1 was tested, and the outcome [9] was “inactive”, the AC50 [13] was 16.3 µM (active) and the outcome [3] was “inactive”. The outcome [4] was “inactive”, the outcome [14] was “inactive” and the AC50 [12] was 18.1 µM (active). For the same compound, the outcome [6] was “inactive”, the outcome [8] was “inactive” and the AC50 [11] was 69.5 µM (active).

CC(C)c1ccc(O)c(C(C)C)c1 was tested, and the outcome [1] was “inactive”, the outcome [3] was “inactive” and the outcome [12] was “inactive”. For the same compound, the outcome [5] was “inactive”, the outcome [6] was “inactive” and the outcome [8] was “inactive”.

For CCCCCCCCCCCCCCCCCCOS(=O)(=O)O, the AC50 [2] was 5.5 µM (active), the outcome [4] was “inactive” and the AC50 [12] was 12.6 µM (active). For the same compound, the outcome [5] was “inactive”, the outcome [6] was “inactive” and the outcome [7] was “inactive”. For the same compound, the outcome [11] was “inactive”.

CC(C)[N+](C)(CCOC(=O)C1c2ccccc2Oc2ccccc21)C(C)C was tested, and the outcome [10] was “inactive” and the AC50 [15] was 2.4 µM (active).

CCc1cccc(C)c1N was tested, and the outcome [2] was “inactive”, the outcome [3] was “inactive” and the outcome [14] was “inactive”. The outcome [5] was “inactive”, the outcome [6] was “inactive” and the outcome [8] was “inactive”. The outcome [11] was “inactive”.

In the case of CCCCCCOc1ccc(N)cc1, the outcome [10] is reported as “inactive”, the outcome [2] is reported as “inactive” and the outcome [6] is reported as “inactive”. The AC50 [7] was 14.3 µM (active), the outcome [8] was “inactive” and the outcome [11] was “inactive”.

CC(C)c1cc(C(C)C)cc(C(C)C)c1 was tested, and the outcome [2] was “inactive”, the outcome [3] was “inactive” and the outcome [12] was “inactive”. For the same compound, the outcome [5] was “inactive” and the outcome [6] was “inactive”.

C=C(C)C1CC=C(C)CC1 (stereo not given) was tested, and the outcome [10] was “inactive”, the outcome [5] was “inactive” and the outcome [6] was “inactive”. For the same compound, the outcome [8] was “inactive” and the outcome [11] was “inactive”.
